{"source": "PubChem BioAssay (NCATS)", "note": "Results filed as inconclusive are left out. Calls of active or inactive are those of the source. Calls follow the shape of the dose curve; as a rule, active = well fitted curve in the direction sought with a large enough effect; inconclusive = small, poorly fitted or top-dose-only effect, or another doubt; inactive = no such curve, though single readings can be large; an effect the other way counts as inactive or inconclusive.", "data": [{"assay": "Cell Viability - LYMP2-001 (AID 921); also: nearly all actives have a fitted effect of over 70% in size", "conditions": "LYMP2-001 lymphoblastoid cell viability; series mostly up to 92.2 µM", "in_short": "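Human lymphoblastoid LYMP2-001 cells, 2500 per well, in complete medium, treated 24 h at 37 C. Viability from cellular ATP by CellTiter-Glo luminescence; AC50 from Hill-equation fits of qHTS concentration-response.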", "values": [{"smiles": "NC(=Nc1ccccc1)Nc1ccccc1", "outcome": "inactive"}, {"smiles": "COc1cc(Cc2cnc(N)nc2N)cc(OC)c1OC", "outcome": "inactive"}, {"smiles": "CCCCNC(=O)NS(=O)(=O)c1ccc(C)cc1", "outcome": "inactive"}, {"smiles": "CCCCOCCOCCOCc1cc2c(cc1CCC)OCO2", "outcome": "inactive"}, {"smiles": "COc1ccc(CN(CCN(C)C)c2ccccn2)cc1", "outcome": "inactive"}, {"smiles": "O=c1[nH]c(=O)n([C@H]2C[C@H](O)[C@@H](CO)O2)cc1Br", "outcome": "inactive"}]}, {"assay": "Confirmation and Secondary Assay for Modulators of Hemoglobin Beta Chain Splicing at IVS2 705 locus (AID 930)", "conditions": "HeLa EGFP-705 splicing reporter, GFP fluorescence, 48 h; series mostly up to 46.1 µM", "in_short": "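HeLa cells stably carrying EGFP interrupted by mutant beta-globin intron 2 (IVS2-705) treated 2 days at 37C with compound; 500 nM antisense PNA as control. Correct splicing read as total peak GFP intensity per well by laser-scanning cytometry.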", "values": [{"smiles": "Cc1ccc(/C(=C\\CN2CCCC2)c2ccccn2)cc1", "outcome": "inactive"}, {"smiles": "CCn1cc(C(=O)O)c(=O)c2cc3c(cc21)OCO3", "outcome": "inactive"}, {"smiles": "CCO/C([O-])=N/c1c[n+](N2CCOCC2)no1", "outcome": "inactive"}, {"smiles": "CCCNC(C)C(=O)Nc1ccccc1C", "note": "(stereo not drawn)", "outcome": "inactive"}, {"smiles": "C=CCc1ccccc1OCC(O)CNC(C)C", "note": "(stereo not drawn)", "outcome": "inactive"}, {"smiles": "CC(C)COCC(CN(Cc1ccccc1)c1ccccc1)N1CCCC1", "note": "(stereo not drawn)", "outcome": "inactive"}, {"smiles": "COc1cc(Cc2cnc(N)nc2N)cc(OC)c1OC", "outcome": "inactive"}, {"smiles": "CCCC(C(=O)OCCN(CC)CC)(c1ccccc1)c1ccccc1", "outcome": "inactive"}, {"smiles": "CC(N=C(NC#N)Nc1ccncc1)C(C)(C)C", "note": "(stereo not drawn)", "outcome": "inactive"}, {"smiles": "CCCCNC(=O)NS(=O)(=O)c1ccc(C)cc1", "outcome": "inactive"}, {"smiles": "Nc1c2c(nc3ccccc13)CCCC2O", "note": "(stereo not drawn)", "outcome": "inactive"}, {"smiles": "Cc1ccc(S(=O)(=O)NC(=O)NN2CCCCCC2)cc1", "outcome": "inactive"}, {"smiles": "CC(=O)OC(C)C[N+](C)(C)C", "note": "(stereo not drawn)", "outcome": "inactive"}, {"smiles": "Fc1ccc(C(c2ccc(F)cc2)N2CCN(C/C=C/c3ccccc3)CC2)cc1", "outcome": "inactive"}, {"smiles": "CC(C)[N+](C)(CCOC(=O)C1c2ccccc2Oc2ccccc21)C(C)C", "outcome": "inactive"}, {"smiles": "CN(C)C(=O)Oc1cccc([N+](C)(C)C)c1", "outcome": "inactive"}, {"smiles": "CC(C)(Oc1ccc(CCNC(=O)c2ccc(Cl)cc2)cc1)C(=O)O", "outcome": "inactive"}, {"smiles": "Cc1ccc(Cl)c(Nc2ccccc2C(=O)O)c1Cl", "outcome": "inactive"}, {"smiles": "CN/C(=C\\[N+](=O)[O-])NCCSCc1ccc(CN(C)C)o1", "outcome": "inactive"}, {"smiles": "COCCc1ccc(OCC(O)CNC(C)C)cc1", "note": "(stereo not drawn)", "outcome": "inactive"}, {"smiles": "CC(C)NCC(O)c1cc(O)cc(O)c1", "note": "(stereo not drawn)", "outcome": "inactive"}, {"smiles": "CCCCCN(CCCCC)C(=O)C(CCC(=O)O)NC(=O)c1ccc(Cl)c(Cl)c1", "note": "(stereo not drawn)", "outcome": "inactive"}, {"smiles": "CCN(CC)CCOCCOC(=O)C1(c2ccccc2)CCCC1", "outcome": "inactive"}, {"smiles": "c1ccc2c(c1)CCCC2C1=NCCN1", "note": "(stereo not drawn)", "outcome": "inactive"}, {"smiles": "CCCN(CCC)C(=O)C(CCC(=O)O)NC(=O)c1ccccc1", "note": "(stereo not drawn)", "outcome": "inactive"}, {"smiles": "COC(=O)C1=C(C)NC(C)=C(C(=O)OCCN(C)Cc2ccccc2)C1c1cccc([N+](=O)[O-])c1", "note": "(stereo not drawn)", "outcome": "inactive"}, {"smiles": "CN(C)CCOC(=O)COc1ccc(Cl)cc1", "outcome": "inactive"}, {"smiles": "COc1ccc(CN(CCN(C)C)c2ccccn2)cc1", "outcome": "inactive"}, {"smiles": "CC(C)(C)NCC(O)c1cc(O)cc(O)c1", "note": "(stereo not drawn)", "outcome": "inactive"}, {"smiles": "OC(CCN1CCCCC1)(c1ccccc1)C1CCCCC1", "note": "(stereo not drawn)", "outcome": "inactive"}, {"smiles": "Nc1nc(N)c2nc(-c3ccccc3)c(N)nc2n1", "outcome": "inactive"}, {"smiles": "Cc1nc2ccccn2c(=O)c1CCN1CCC(C(=O)c2ccc(F)cc2)CC1", "outcome": "inactive"}]}]}
